The list is not random: actives were taken first. Their share in the collection is about 2.7%.
CHT PAM: allosteric activators of human choline transporter CHT. B-score at 10 µM. Q9GZV3. AID 488977. CHT-expressing cells, membrane potential dye, choline EC20; hits give high values; LV-AA mutant CHT in HEK293 cells. hit rate 0.49% among 310,000;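 active means initial fluorescence not abnormally high and integrated response B-score, plate-corrected, over 3 SD above library mean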
IDE inh: inhibitors of human insulin-degrading enzyme in cells. P14735. HEK cells, FAbetaB cleavage, fluorescence polarization. inhibition, % at 5.59 µM. hit rate 0.41% among 320,000;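 active means percent inhibition above the average of all tested compounds plus 3 SD, set per screening campaign, cut at about 16% in these data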;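 further: IDE supplied by intact live HEK cells; FP after avidin binding of uncleaved biotin substrate so inhibition keeps polarization high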
TMEM16A inh: blocks the mouse calcium-activated chloride channel TMEM16A. HEK293 TMEM16A/YFP iodide influx fluorescence, ionomycin. Q8BHY3. hit rate 1.2% among 310,000. normalized B-score (activity score, 25-100; higher = stronger inhibition) at 10 µM;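 active means ratio plate-corrected score three or more library SD toward inhibition, starting fluorescence score within five deviations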;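 further: score derived from kinetic fluorescence span divided by baseline fluorescence per well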
ANO1 activ: activates or potentiates the mouse TMEM16A chloride channel; Q8BHY3; HEK293 TMEM16A/YFP-H148Q/I152L, iodide quench fluorescence; hits give low values; B-score at 10 µM; hit rate 0.3% among 340,000;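 active means fluorescence-ratio B-score plate-corrected deviation score at least 3 library SD below zero, with starting fluorescence score within 5 deviations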;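 further: channel opened by trigger with iodide after compound preincubation; score built on the fluorescence ratio of max minus min over baseline; more negative score means more quench and so TMEM16A activation or potentiation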
IDE act: activators of human insulin-degrading enzyme in cells. activation, % at 5.96 µM. HEK cells, FAbeta-B cleavage, fluorescence polarization; 0% vehicle, 100% cell-free pure enzyme wells. hit rate 0.073% among 340,000. P14735. AID 493087;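 active means activation above the mean of all tested compounds plus 3 SD, set per screening campaign, cut at about 17% in these data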
CHT inh: inhibits the human high affinity choline transporter | CHT-expressing cells, membrane potential dye, choline response; hits give low values | B-score at 10 µM | hit rate 0.86% among 310,000;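 active means B-score over 3 SD under the library average, and starting fluorescence ratio not unusually high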;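 further: choline stimulus applied at its EC90 after an EC20 pre-addition; B-score computed on integrated fluorescence ratio after choline addition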
CHT inh conf: confirmation of human choline transporter CHT inhibitors | shares compounds with CHT inh | CHT-expressing cells, choline membrane potential dye; LV-to-AA substituted CHT, HEK293 cells | CHT activity remaining % of control (hits give low values), % at 10 µM | hit rate 70% among 2,400;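 active means choline transporter activity left, mean of duplicates at 10 µM, below buffer-only control mean minus 3 SD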;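 further: depolarization triggered by choline at its EC90 following an EC20 pre-addition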
HEK293 CHT ctr: CHT inhibitor counter-screen hit in parental HEK293 cells. shares compounds with CHT inh. membrane potential dye, choline response; active = decrease or increase beyond buffer ±3SD. membrane potential ratio readout (active if shifted either direction beyond buffer ±3SD; no single direction) at 10 µM. hit rate 4% among 2,400. AID 493222;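 further: parental cells lack the transporter so any hit is non-specific; ratio is peak minus trough fluorescence over baseline after EC90 choline challenge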
Of the large screens only hits and unclear results are named; the others gave an inactive call (follow-up assays come after a bar, where shown).

O=S(=O)(c1cccs1)N1CCN(CCOc2ccc(Cl)cc2)CC1	none (no result: CHT PAM, TMEM16A inh, CHT inh)
CCOC(=O)C1CCN(c2ccc([N+](=O)[O-])c(C(C)=O)c2)CC1	none
CCOC(=O)c1c(NC(=O)c2ccc(C)cc2)sc2c1CC(C)(C)NC2(C)C	none (no result: ANO1 activ, IDE act)
CCC(C)NC(=O)c1cn(CC)c2cc(N3CCN(C)CC3)c(F)cc2c1=O (configuration not stated)	none (no result: IDE act)
O=S(=O)(Nc1nc2ccccc2nc1NCc1ccco1)c1ccc(F)cc1	CHT inh -6.2 | CHT inh conf inactive | HEK293 CHT ctr inactive
O=C(CC(CC(=O)c1ccc(Cl)cc1)c1ccccc1C(=O)O)c1ccc(Cl)cc1	CHT inh -5.8 | CHT inh conf 40% | HEK293 CHT ctr inactive
CCC(NC(=O)CCc1nnc(-c2cc(C)on2)o1)C12CC3CC(CC(C3)C1)C2 (configuration not stated)	CHT inh -7.9 | CHT inh conf 44% | HEK293 CHT ctr inactive
Cc1cccc(C(=O)NCc2nnc(SCC(=O)Nc3nncs3)n2C)c1	none
CCOC(=O)CC(NS(=O)(=O)c1ccc2[nH]cc(C(=O)O)c(=O)c2c1)c1ccc(OCC)c(OC)c1 (configuration not stated)	none
CCOC(=O)c1cc(CC)sc1NC(=O)COc1ccc2c(C)cc(=O)oc2c1	CHT inh -7.3 | CHT inh conf inactive | HEK293 CHT ctr inactive
COc1cc(OC)cc(C(=O)NC(=S)NNC(=O)[C@H]2C[C@@H]2c2ccccc2)c1	TMEM16A inh 100, CHT inh -6.8 | CHT inh conf 53% | HEK293 CHT ctr inactive
O=C(COC(=O)CNC(=O)c1ccc(Cl)cc1Cl)NCC1CCCO1 (configuration not stated)	none
O=C(NNC(=S)Nc1ccc(Br)cc1)c1ccccc1Br	CHT inh -5.6 (no result: IDE inh) | CHT inh conf 58% | HEK293 CHT ctr inactive
COc1cccc(NC(=O)CSc2nc3c(sc4ccccc43)c(=O)n2CCCN2CCCC2)c1	none
CCOC(=O)c1nn(-c2ccc(Cl)cc2)c2nnc(Cc3ccc(C)cc3)c(=O)n12	CHT inh -5.9 | CHT inh conf inactive | HEK293 CHT ctr inactive
Cc1ccc(CNc2ccc3nnc(-c4ccccc4)n3n2)cc1	none
CC1CCCCC1NC(=O)Cn1nc(-c2ccccc2)ccc1=O (configuration not stated)	CHT inh -5.4 | CHT inh conf 64% | HEK293 CHT ctr inactive
CCOC(=O)N1CCN(C(=O)c2nn(C)c3c2CSc2ccccc2-3)CC1	none
CCOC(=O)c1sc(N/N=C/c2ccc(N(C)C)cc2)nc1C	none
COc1ccc(OC(C)C(=O)NCCC2=CCCCC2)cc1 (configuration not stated)	CHT inh -5.1 | CHT inh conf inactive | HEK293 CHT ctr inactive
Cc1nc(NCc2ccco2)c2cn[nH]c2n1	none (no result: CHT PAM, IDE inh, TMEM16A inh, CHT inh)
CCOC(=O)C(C#N)=CN1CCNc2ccccc21	none (no result: CHT PAM, IDE inh, TMEM16A inh, CHT inh)
O=C(NC1CCCCC1)c1ccc(S(=O)(=O)NCc2ccco2)cc1	CHT inh -5.5 | CHT inh conf inactive | HEK293 CHT ctr inactive
CC(C)(C)n1nnnc1C(c1ccc2ncccc2c1)N1CCC(O)CC1 (configuration not stated)	CHT inh -5.3 | CHT inh conf inactive | HEK293 CHT ctr inactive
Cn1nc(C(=O)NCCCN2CCCCC2)c2c1-c1ccccc1SC2	CHT inh -5.5 | CHT inh conf 37% | HEK293 CHT ctr inactive
Cc1ccc(-c2nnc(Nc3ccc4c(c3)nc(C)n4C)c3ccccc23)cc1	none
Cc1nnc(NC(=O)CSc2ccc3nnc(-c4ccccn4)n3n2)s1	none
COc1ccc(/C=C2\N=C(c3ccccc3)N(c3ccc(C(=O)O)cc3)C2=O)cc1OC	CHT inh -6.9 | CHT inh conf 47% | HEK293 CHT ctr inactive
Nc1ccc(S(=O)(=O)c2cccc(N)c2)cc1	none
Cc1nc(NCC2CCCO2)c2nnn(Cc3ccccc3)c2n1 (configuration not stated)	none
CCOc1ncccc1C(=O)NCC1COc2ccccc2O1 (configuration not stated)	CHT inh -5.2 | CHT inh conf 67% | HEK293 CHT ctr inactive
O=C1NN(c2ccccc2)C(=O)/C1=C/c1coc2ccccc2c1=O	CHT inh -5.3 | CHT inh conf 31% | HEK293 CHT ctr inactive
CC1(C)C(=O)CC[C@]2(C)C3C(=O)C=C4[C@H]5C[C@@](C)(C(=O)O)CC[C@]5(C)CC[C@]4(C)[C@]3(C)CC[C@@H]12 (some centres not stated)	none
O=C(NNC(=S)Nc1cccc(C(F)(F)F)c1)c1ccccc1Cl	TMEM16A inh 25, CHT inh -5.8 | CHT inh conf inactive | HEK293 CHT ctr inactive
Cc1ccc(/C=C2\SC(=S)N(c3c(C)n(C)n(-c4ccccc4)c3=O)C2=O)cc1	CHT inh -5.4 | CHT inh conf 60% | HEK293 CHT ctr inactive
O=C(c1cccc(-c2nnc(-c3ccccc3)o2)c1)N1CCCCC1	CHT inh -6.3 | CHT inh conf inactive | HEK293 CHT ctr inactive
O[C@@H]1CN(C2CCCCC2)CC[C@H]1N1CCN(CCc2ccccc2)CC1	none
CCc1nnc(NC(=O)c2cc(S(=O)(=O)N(CC)CC)ccc2Cl)s1	CHT inh -5.9 | CHT inh conf 52% | HEK293 CHT ctr inactive
CCOc1ccc(-n2c(SCc3nc(-c4cccs4)no3)nnc2-c2ccncc2)cc1	CHT inh -5 | CHT inh conf inactive | HEK293 CHT ctr inactive
CC(C)CN(C1CCS(=O)(=O)C1)S(=O)(=O)c1ccc(C(C)C)cc1 (configuration not stated)	none
O=C(Cc1c(Cl)cccc1Cl)Nc1ccc(S(=O)(=O)Nc2ncccn2)cc1	none
CC(C)c1nc(SCC(=O)Nc2ccc([N+](=O)[O-])cc2Br)n[nH]1	CHT inh -5.8 | CHT inh conf inactive | HEK293 CHT ctr inactive
Cc1ccc(NC(=S)NNC(=O)c2ccccc2O)c(C)c1	TMEM16A inh 100, CHT inh -8.2 | CHT inh conf inactive | HEK293 CHT ctr inactive
CC(=O)c1ccc(N2CCN(C(=O)C3CCCN3S(=O)(=O)c3cccc4nsnc34)CC2)cc1 (configuration not stated)	none
c1ccc(C(c2ccccc2)N2CCN(Cc3nnnn3C3CCCC3)CC2)cc1	CHT inh -5.6 | CHT inh conf inactive | HEK293 CHT ctr inactive
Cn1nnnc1SCC(=O)N1CCN(S(=O)(=O)c2ccccc2)CC1	none
